Consider 21 compounds from PubChem BioAssay (NCI).

The nature of experiment [1]: NCI Yeast Anticancer Drug Screen. Data for the rad50 strain (AID 155).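 Further: 0% = growth of vehicle-only cultures of the same strain.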 Particulars: S. cerevisiae rad50 strain growth inhibition; at 50.0 µM; stronger effect = higher value. Put shortly: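 Cells are treated with compound, grown, and their growth is then scored against vehicle-only cultures of the same repair-deficient yeast strain.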
A short description of experiment [2]: NCI Yeast Anticancer Drug Screen. Data for the mec2-1 strain (AID 157). Conditions: S. cerevisiae mec2-1 strain, at 50.0 µM, stronger effect = higher value. In a few lines:
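Mutant yeast (mec2-1) grown with compound; growth inhibition relative to vehicle control reported.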

Experiment [3] can be described thus: NCI Yeast Anticancer Drug Screen. Data for the sgs1 mgt1 strain (AID 161).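 Further: 0% = growth of cultures given vehicle only.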 Particulars: S. cerevisiae sgs1 mgt1 strain, at 50.0 µM, stronger effect = higher value. Put shortly:
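Yeast cells carrying a defined DNA-repair defect were exposed to test compounds. Growth inhibition was measured relative to vehicle-treated controls.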

Experiment [4] is described as follows: NCI Yeast Anticancer Drug Screen. Data for the cln2 rad14 strain (AID 165).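 Further: 0% = growth equal to vehicle treated cultures.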 Conditions: S. cerevisiae cln2 rad14 strain, at 50.0 µM, stronger effect = higher value. In a few lines:
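Readout is yeast growth inhibition versus vehicle-treated controls, using a strain with cln2 and rad14 alterations exposed to compound.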

Experiment [5] in a line: NCI Yeast Anticancer Drug Screen. Data for the bub3 strain (AID 167). Conditions: S. cerevisiae bub3 mutant strain, at 50.0 µM, stronger effect = higher value. In a few lines: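 Part of a panel of yeast mutants defective in DNA damage repair or cell cycle regulation. Each strain is grown with compound, and inhibition is calculated relative to solvent-treated cultures.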
A short description of experiment [6]: NCI Yeast Anticancer Drug Screen. Data for the mlh1 rad18 strain (AID 175). Conditions: S. cerevisiae mlh1 rad18 strain growth inhibition; at 50.0 µM; stronger effect = higher value. Put shortly:
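Genetically defined yeast (DNA repair-deficient) exposed to compounds; growth inhibition determined relative to vehicle.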

About 79,000 compounds went through this panel and 15% of them were active in at least one assay; those are over-represented in the sample as a whole. Unmarked numbers belong to inactive results. Active and inactive are the calls of the source. No stated cut-off is given here; in the data, active means growth inhibition above about 70%; inactive means the rest.

In the case of `CC(=O)OCC1OC(Nc2[nH]c(=O)n(C)c(=O)c2C(=O)CCl)C(OC(C)=O)C(OC(C)=O)C1OC(C)=O` (stereo unspecified), the growth inhibition is 5.15% in experiment [1]; 18.5% in experiment [2]; 2.45% in experiment [3]; -2.55% in experiment [4]; -3.8% in experiment [5]; -4.15% in experiment [6].

For `CC(=O)Nc1cccc(C)n1`, the growth inhibition in experiment [1] is -17.8%; in experiment [2], -3.2%; in experiment [3], 1.6%; in experiment [4], -71.8%; in experiment [5], -0.95%; in experiment [6] it was 1.7%.

In the case of `COc1ccccc1-c1cc(=O)c2cc(C)cnc2[nH]1`, the growth inhibition was 5.6% in experiment [1]; 5.5% in experiment [2]; -0.5% in experiment [3]; -30.9% in experiment [4]; 4.65% in experiment [5]; 13.9% in experiment [6].

On to `CC(C)CCCC(C)C1CCC2C3CCC4CC(O)C5(CC4(C)C3CCC12C)SCCS5` (stereo unspecified), for which the growth inhibition in experiment [1] was 41%; in experiment [2], 10.9%; in experiment [3], 15.1%; in experiment [4] it was 18.4%; in experiment [5], -6.35%; in experiment [6] it was 18.4%.

In the case of `O=C(CNS(=O)(=O)c1ccccc1)c1ccc(Cl)cc1Cl`, the growth inhibition in experiment [1] is 31.6%; in experiment [2], 36.2%; in experiment [3], 53%; in experiment [4] it was 22.3%; in experiment [5] it was 54.5%; in experiment [6], 53.8%.

With `Nc1ncnc(N)c1NC(=O)c1cccc(-c2ccccc2)c1`, the growth inhibition in experiment [1] was 2.85%; in experiment [2], 41.1%; in experiment [3], 23.9%; in experiment [4], 0.8%; in experiment [5] it was 34.9%; in experiment [6] it was -21.1%.

Take `N#Cc1nc(Nc2ccc([N+](=O)[O-])cc2)sc1N`: the growth inhibition in experiment [1] was 55.1%; in experiment [2] it was 33.8%; in experiment [3], 31.1%; in experiment [4], 36.2%; in experiment [5], 19.9%; in experiment [6], 22.4%.

Consider `NC=O`, for which the growth inhibition in experiment [1] is -9.45%; in experiment [2], 11.2%; in experiment [3], 7.1%; in experiment [4], -1.4%; in experiment [5] it was -0.15%; in experiment [6], -11.7%.

For the compound `Cc1ccc(CNC2=C(Cl)C(=O)c3ccccc3C2=O)cc1C`, the growth inhibition is 96.9% (active) in experiment [1]; 98.2% (active) in experiment [2]; 97.2% (active) in experiment [3]; 97.2% (active) in experiment [4]; 98% (active) in experiment [5]; 97.2% (active) in experiment [6].

As to `COC(=O)Nc1cccc(OC(=O)NC2CCCCC2)c1`, the growth inhibition in experiment [1] is 12.1%; in experiment [2], 32.7%; in experiment [3], 15.1%; in experiment [4], 4.25%; in experiment [5], 33.8%; in experiment [6], 16.4%.

For the compound `Cc1ccc(S(=O)(=O)Nc2ccccc2-c2nc3c(Cl)ccc(Cl)c3c(=O)o2)cc1`, the growth inhibition in experiment [1] was 33.6%; in experiment [2], 0.15%; in experiment [3], 41.5%; in experiment [4], -10.3%; in experiment [5], -5.45%; in experiment [6], 10.7%.

Take `Cc1cc2ccccc2[nH]1`: the growth inhibition is 33.9% in experiment [1]; -15.3% in experiment [2]; -3.65% in experiment [3]; 3.1% in experiment [4]; 2.75% in experiment [5]; 10% in experiment [6].

As for `CC1C=CCCC1COC(=O)C(=O)OCC1CC=CCC1C` (stereo unspecified), the growth inhibition in experiment [1] is 32.7%; in experiment [2], 0.15%; in experiment [3], 28.1%; in experiment [4] it was 9.25%; in experiment [5] it was 31.9%; in experiment [6] it was 19.9%.

Turning to `COc1cc(/C=C(/C#N)C(N)=O)cc(OC)c1OC`, the growth inhibition in experiment [1] was 15.6%; in experiment [2], 10.6%; in experiment [3] it was 18.9%; in experiment [4], 12.3%; in experiment [5] it was 11.1%; in experiment [6], 14.8%.

Regarding `O=S(=O)(c1ccccc1)N1C[C@@H]2[C@H](C1)[C@H]1C=C[C@@H]2C1`, the growth inhibition is 1.95% in experiment [1]; -12.3% in experiment [2]; 13% in experiment [3]; -4.8% in experiment [4]; 42.6% in experiment [5]; -11% in experiment [6].

With `CCC(C(=O)O)c1ccc(-c2ccccc2)cc1` (stereo unspecified), the growth inhibition in experiment [1] is 24.6%; in experiment [2], 24.1%; in experiment [3], 19.1%; in experiment [4], 23.1%; in experiment [5], 24.4%; in experiment [6], 9.5%.

Take `CCc1nnc(CC)n1N1C(=O)CCC1=O`: the growth inhibition is 24.1% in experiment [1]; 28.1% in experiment [2]; 26.2% in experiment [3]; 11.1% in experiment [4]; 24.8% in experiment [5]; 21.7% in experiment [6].

Consider `COc1ccc(C(=O)c2ccccc2)c(O)c1`, for which the growth inhibition was 13.1% in experiment [1]; 1.8% in experiment [2]; -10.6% in experiment [3]; 4.95% in experiment [4]; 0.55% in experiment [5]; 6.9% in experiment [6].

Turning to `O=C(COc1c(Cl)cc(Cl)c2ccccc12)NC1c2ccccc2Oc2ccccc21`, the growth inhibition was 22.6% in experiment [1]; 0.4% in experiment [2]; 34.1% in experiment [3]; 7.45% in experiment [4]; 10.2% in experiment [5]; 14.4% in experiment [6].

With `O=C(O)c1cc(=O)[nH]c(SCc2ccc(Cl)cc2Cl)n1`, the growth inhibition in experiment [1] is -14.4%; in experiment [2] it was 14.5%; in experiment [3] it was -7.05%; in experiment [4], -10.2%; in experiment [5] it was 9.6%; in experiment [6], -1.35%.

For the compound `CCOC(=O)COS(=O)(=O)C(F)(F)F`, the growth inhibition was 21.6% in experiment [1]; -12.7% in experiment [2]; -11.4% in experiment [3]; 2.95% in experiment [4]; 3.5% in experiment [5]; -10.7% in experiment [6].
